Our source for the Potency values is PubChem BioAssay (Tox21).

Results filed as inconclusive are left out. Entries that show only a call come without a potency. Active and inactive are the calls of the source. Unless noted, the call rests on the fitted dose curve.
Potency means the concentration at half of the fitted maximal effect.

The nature of the first experiment: Nuclear factor erythroid 2-related factor 2/antioxidant responsive element (Nrf2/ARE) small molecule agonists: qHTS cell viability counter screen in human keratinocytes (AID 1919968; active means well fitted cell-killing curve with a large enough effect in the repeat runs; further: nearly all actives have a fitted effect of over 55% in size). Conditions: KeratinoSens HaCaT ARE cells viability, CellTiter-Fluor, 24 h; series mostly up to 92.4 µM. The method in brief: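 Seed 1,500 KeratinoSens cells per well, then incubate 5 h at 37 C/5% CO2. Add compounds in DMSO and incubate 23 h. Add CellTiter-Fluor, wait 1 h and read fluorescence.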
In general terms: Quantitative high-throughput screening tests each substance at several concentrations.
Turning to `CCCCCCCCP(=O)(O)O`, the Potency entry is “inactive”.
On the same count and under the same terms, then `c1ccc2c(c1)CCNC2`, with “inactive”; and `C[C@]12Cc3nonc3C[C@@H]1CC[C@@H]1[C@@H]2CC[C@@]2(C)[C@H]1CC[C@]2(C)O`, with “inactive”; and `Nc1cc(Cl)ccc1Cl`, with “inactive”.
Same read-out and setting: then `Clc1cccc(N2CCNCC2)c1`, with “inactive”.
Same read-out and setting: then `N#Cc1c(Cl)cccc1Cl`, with “inactive”; and `COc1ccc(CN2CCNCC2)c(OC)c1OC`, with “inactive”.
For the molecule `CC(Cc1ccccc1)N(C)Cc1ccco1` (stereo not given), the Potency result is “inactive”.
The same measure, in the same setting: then `ClCC(Cl)Cl`, with “inactive”; and `CC[C@@H](CO)NC(=O)[C@@H]1C=C2c3cccc4c3c(cn4C)C[C@H]2N(C)C1`, with “inactive”.
On to `CC1NCCOC1c1ccccc1` (stereo not given), for which the Potency result is “inactive”.
On to `O=C(Cc1ccccc1)OCCc1ccccc1`, for which the Potency entry is “inactive”.
The same measure, in the same setting: then `O=C(Cl)c1ccc(Cl)cc1`, with “inactive”; and `COc1ccc(C(=O)N2CCCC2=O)cc1`, with “inactive”.
Consider `ClCCCN1CCN(c2cccc(Cl)c2)CC1`, for which the Potency entry is “inactive”.
Same read-out and setting: then `C=CCC1([C@H](C)CCC)C(=O)NC(=O)NC1=O`, with “inactive”.
On the same count and under the same terms, then `ClC(Cl)=C(Cl)Cl`, with “inactive”; and `CCN(C(C)=O)c1cccc(-c2ccnc3c(C#N)cnn23)c1`, with “inactive”.
The same measure, in the same setting: then `CCCN1CCC[C@@H]2Cc3[nH]ncc3C[C@H]21`, with “inactive”; and `CC#Cc1cc(C)nc(Nc2ccccc2)n1`, with “inactive”; and `BrCCCCBr`, with “inactive”.
`O=c1[nH]oc2c1CCNC2`: the Potency result was “inactive”.
Same read-out and setting: then `O=C1OC(CCN2CCCCC2)OC1(c1ccccc1)c1ccccc1` (stereo not given), with “inactive”.
Regarding `N[C@@H](Cc1ccc(Oc2cc(I)c(O)c(I)c2)c(I)c1)C(=O)O`, the Potency entry is “inactive”.
Turning to `O=S1(=O)OC(c2cc(Br)c(O)c(Br)c2)(c2cc(Br)c(O)c(Br)c2)c2ccccc21`, the Potency was 14.1 µM (active).
The same measure, in the same setting: then `[Cl][Sn]([Cl])([Cl])[Cl]`, with “inactive”.
The same measure, in the same setting: then `O=[N+]([O-])c1ccc(CCl)cc1`, with “inactive”.
Turning to `O=C(CCCN1CCC(n2c(=O)[nH]c3ccccc32)CC1)c1ccc(F)cc1`, the Potency result is “inactive”.
On the same count and under the same terms, then `COc1cc(CC#N)cc(OC)c1OC`, with “inactive”.
Regarding `CC(C)NCC(O)c1ccc([N+](=O)[O-])cc1` (stereo not given), the Potency entry was “inactive”.
In the case of `CC(C(O)c1ccccc1)N(C)C/C=C/c1ccccc1` (stereo not given), the Potency entry is “inactive”.
As for `CC[C@@H](CO)NC(=O)[C@@H]1C=C2c3cccc4[nH]cc(c34)C[C@H]2N(C)C1`, the Potency result was “inactive”.
As to `CC(Cl)(Cl)Cl`, the Potency entry was “inactive”.
Regarding `CCOC(=O)CC(=O)CCl`, the Potency entry was “inactive”.
Still for that read-out and setting: then `CNC(C)Cc1ccccc1OC` (stereo not given), with “inactive”; and `CC(C)NCC(O)c1ccccc1Cl` (stereo not given), with “inactive”.
The same measure, in the same setting: then `CCN(CC)CCOC(=O)C(C)(c1ccccc1)c1ccccc1`, with “inactive”; and `ClCc1cccc(Cl)c1`, with “inactive”.
The same measure, in the same setting: then `CC1=C2C[C@H]3[C@@H](CC=C4C[C@@H](O)CC[C@@]43C)[C@@H]2CC[C@]12O[C@@H]1C[C@H](C)CN[C@H]1[C@H]2C`, with 11.9 µM (active); and `CC(C)[C@H](C(=O)OC(C#N)c1cccc(Oc2ccccc2)c1)c1ccc(OC(F)F)cc1` (stereo not given in full), with “inactive”.

The next experiment is described as follows: Nuclear factor erythroid 2-related factor 2/antioxidant responsive element (Nrf2/ARE) small molecule agonists: luciferase reporter gene qHTS assay in human keratinocytes (AID 1919969). Further: nearly all actives have a fitted effect of over 35% in size. Particulars: KeratinoSens HaCaT ARE-luciferase, luminescence, 24 h; series mostly up to 92.4 µM.
On to `CCCCCCCCP(=O)(O)O`, for which the Potency result was “inactive”.
`c1ccc2c(c1)CCNC2`: the Potency entry was “inactive”.
The same measure, in the same setting: then `C[C@]12Cc3nonc3C[C@@H]1CC[C@@H]1[C@@H]2CC[C@@]2(C)[C@H]1CC[C@]2(C)O`, with “inactive”; and `Nc1cc(Cl)ccc1Cl`, with “inactive”.
Same read-out and setting: then `Clc1cccc(N2CCNCC2)c1`, with “inactive”; and `N#Cc1c(Cl)cccc1Cl`, with “inactive”.
Turning to `COc1ccc(CN2CCNCC2)c(OC)c1OC`, the Potency result was “inactive”.
For the molecule `CC(Cc1ccccc1)N(C)Cc1ccco1` (stereo not given), the Potency result is “inactive”.
On the same count and under the same terms, then `ClCC(Cl)Cl`, with “inactive”; and `CC[C@@H](CO)NC(=O)[C@@H]1C=C2c3cccc4c3c(cn4C)C[C@H]2N(C)C1`, with “inactive”; and `CC1NCCOC1c1ccccc1` (stereo not given), with “inactive”.
On the same count and under the same terms, then `O=C(Cc1ccccc1)OCCc1ccccc1`, with “inactive”.
On the same count and under the same terms, then `O=C(Cl)c1ccc(Cl)cc1`, with “inactive”; and `COc1ccc(C(=O)N2CCCC2=O)cc1`, with “inactive”.
For the molecule `ClCCCN1CCN(c2cccc(Cl)c2)CC1`, the Potency result was “inactive”.
As to `C=CCC1([C@H](C)CCC)C(=O)NC(=O)NC1=O`, the Potency entry was “inactive”.
Still for that read-out and setting: then `ClC(Cl)=C(Cl)Cl`, with “inactive”.
Same read-out and setting: then `CCN(C(C)=O)c1cccc(-c2ccnc3c(C#N)cnn23)c1`, with “inactive”; and `CCCN1CCC[C@@H]2Cc3[nH]ncc3C[C@H]21`, with “inactive”; and `CC#Cc1cc(C)nc(Nc2ccccc2)n1`, with 48.5 µM (active).
For the molecule `BrCCCCBr`, the Potency entry was “inactive”.
On the same count and under the same terms, then `O=c1[nH]oc2c1CCNC2`, with “inactive”.
As for `O=C1OC(CCN2CCCCC2)OC1(c1ccccc1)c1ccccc1` (stereo not given), the Potency is 29.8 µM (active).
For `N[C@@H](Cc1ccc(Oc2cc(I)c(O)c(I)c2)c(I)c1)C(=O)O`, the Potency result is “inactive”.
Same read-out and setting: then `O=S1(=O)OC(c2cc(Br)c(O)c(Br)c2)(c2cc(Br)c(O)c(Br)c2)c2ccccc21`, with “inactive”.
Same read-out and setting: then `[Cl][Sn]([Cl])([Cl])[Cl]`, with “inactive”; and `O=[N+]([O-])c1ccc(CCl)cc1`, with 60.1 µM (active).
With `O=C(CCCN1CCC(n2c(=O)[nH]c3ccccc32)CC1)c1ccc(F)cc1`, the Potency result was “inactive”.
Same read-out and setting: then `COc1cc(CC#N)cc(OC)c1OC`, with “inactive”.
Turning to `CC(C)NCC(O)c1ccc([N+](=O)[O-])cc1` (stereo not given), the Potency entry was “inactive”.
Regarding `CC(C(O)c1ccccc1)N(C)C/C=C/c1ccccc1` (stereo not given), the Potency result was “inactive”.
Still for that read-out and setting: then `CC[C@@H](CO)NC(=O)[C@@H]1C=C2c3cccc4[nH]cc(c34)C[C@H]2N(C)C1`, with “inactive”; and `CC(Cl)(Cl)Cl`, with “inactive”.
On the same count and under the same terms, then `CCOC(=O)CC(=O)CCl`, with 68.6 µM (active).
With `CNC(C)Cc1ccccc1OC` (stereo not given), the Potency entry is “inactive”.
Turning to `CC(C)NCC(O)c1ccccc1Cl` (stereo not given), the Potency result was “inactive”.
Same read-out and setting: then `CCN(CC)CCOC(=O)C(C)(c1ccccc1)c1ccccc1`, with “inactive”.
The same measure, in the same setting: then `ClCc1cccc(Cl)c1`, with “inactive”.
Take `CC1=C2C[C@H]3[C@@H](CC=C4C[C@@H](O)CC[C@@]43C)[C@@H]2CC[C@]12O[C@@H]1C[C@H](C)CN[C@H]1[C@H]2C`: the Potency result is “inactive”.
For the molecule `CC(C)[C@H](C(=O)OC(C#N)c1cccc(Oc2ccccc2)c1)c1ccc(OC(F)F)cc1` (stereo not given in full), the Potency result is “inactive”.
